Reference: PubChem BioAssay (NCATS)
Inconclusive results are not listed. Activity calls are given as the source filed them. Unless noted, calls come from the whole dose curve; as a rule, active = well fitted curve in either direction with a large enough effect (not every such curve was filed as active); inconclusive = small, poorly fitted or top-dose-only effect, or another doubt; inactive = flat fitted curve, though single readings scatter.

Experiments:
[1] = biological target: Lysosomal acid glucosylceramidase (Homo sapiens) (UniProt P04062); test: Glucocerebrosidase-p2 (AID 348; in the data active = potency below about 10 µM; note: potency is the fitted concentration of half-maximal effect); details: purified GBA, blue fluorogenic substrate, 40 min
Procedure, shortened: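 Compounds titrated from 0.6 nM upwards against 0.2 nM enzyme in pH 5.9 citric acid/KH2PO4, taurocholate, tween-20; blue fluorogenic substrate 80 uM, 40 min room temperature, stopped and read Ex 365/Em 440 for AC50.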

[2] = AP1 Signaling Pathway (AID 357); details: ME-180 AP-1-bla reporter, EGF-induced, beta-lactamase ratio, 5 h; at 7.69 µM (top of the series) unless noted;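 note: ME-180 reporter cells stimulated with EGF at its EC50 level; % is set by controls: 0 for no effect and ±100 for the full control effect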
Procedure, shortened: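 AP-1-bla ME-180 cells, Opti-MEM + 0.5% dialyzed FBS, plated overnight 37 °C. Cpd titration + EC50 EGF, 5 h 37 °C. CCF4 2.5 h RT; ex 405, em 460/530 ratio → %activity, AC50.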

[3] = NFAT Signaling Pathway (AID 444); details: Jurkat NFAT-bla M1, carbachol, beta-lactamase ratio, 5 h; at 7.69 µM (top of the series) unless noted;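 note: carbachol stimulus at about its EC50 of 1 µM final; % is set by controls: 0 for no effect and ±100 for the full control effect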
Procedure, shortened: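 Jurkat cells with NFAT-driven β-lactamase reporter and co-expressed M1 receptor, stimulated with carbachol (final 1 uM, ~EC50), compound titration, 5 h at 37 °C. CCF4 loaded 1 h at RT; 460/530 nm ratio gave %activity and AC50.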

[4] = Stat Signaling Pathway (AID 446); details: ME-180 (cervical carcinoma) SIE beta-lactamase reporter, IL-6 stimulated, 5 h; at 7.69 µM (top of the series) unless noted;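 note: ME-180 cervical cancer cells given 40 pM IL-6 alongside compound; SIE-controlled beta-lactamase reporter measured as 460/530 nm FRET emission ratio; % is set by controls: 0 for no effect and ±100 for the full control effect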
Procedure, shortened: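 IL-6/STAT signaling read in ME-180 cells via an SIE beta-lactamase reporter. Stimulus was 40 pM IL-6 (its AC50) for 5 hrs, so both activation and inhibition register.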

[5] = biological target: Mitogen-activated protein kinase 10 (Mus musculus) (UniProt Q61831); test: JNK3 AlphaScreen Assay (AID 530); details: JNK3 lysate, c-Jun phosphorylation; series mostly up to 11.4 µM;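 note: kinase came from lysate of stimulated human HepG2 cells; signal reports phosphorylation of biotinylated GST-cJun 1-79 at Ser73 with 10 µM ATP; % is set by controls: 0 for no effect and ±100 for the full control effect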
Procedure, shortened: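 qHTS format: compounds tested as titrations against IL-1beta/TNF-alpha-activated HepG2 lysate JNK3 with biotin-GST-cJun substrate and 10 uM ATP at room temperature. Loss of anti-phospho-cJun AlphaScreen signal indicates inhibition.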

[6] = biological target: 3',5'-cyclic-AMP phosphodiesterase 4B (Homo sapiens) (UniProt Q07343); test: qHTS Assay for Inhibitors of PDE-IV (AID 607; active = well fitted activation curve with a large enough effect in the main read-out, with a control signal flat, not every such curve was filed as active; note: % of control where 0% means no effect); details: HEK293 ACTOne CNG channel cells, membrane potential fluorescence; series mostly up to 22.9 µM
Procedure, shortened: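 Live HEK293 cells with a modified cyclic nucleotide-gated (CNG) channel report intracellular cAMP via membrane-potential dye fluorescence (ex 535/em 590 nm). Endogenous PDE-IV was targeted. Compounds were tested at up to 22.9 uM final; RO 20-1724 100 uM served as control.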

Sequence of 3',5'-cyclic-AMP phosphodiesterase 4B (Homo sapiens) (Q07343 whole entry, looked up): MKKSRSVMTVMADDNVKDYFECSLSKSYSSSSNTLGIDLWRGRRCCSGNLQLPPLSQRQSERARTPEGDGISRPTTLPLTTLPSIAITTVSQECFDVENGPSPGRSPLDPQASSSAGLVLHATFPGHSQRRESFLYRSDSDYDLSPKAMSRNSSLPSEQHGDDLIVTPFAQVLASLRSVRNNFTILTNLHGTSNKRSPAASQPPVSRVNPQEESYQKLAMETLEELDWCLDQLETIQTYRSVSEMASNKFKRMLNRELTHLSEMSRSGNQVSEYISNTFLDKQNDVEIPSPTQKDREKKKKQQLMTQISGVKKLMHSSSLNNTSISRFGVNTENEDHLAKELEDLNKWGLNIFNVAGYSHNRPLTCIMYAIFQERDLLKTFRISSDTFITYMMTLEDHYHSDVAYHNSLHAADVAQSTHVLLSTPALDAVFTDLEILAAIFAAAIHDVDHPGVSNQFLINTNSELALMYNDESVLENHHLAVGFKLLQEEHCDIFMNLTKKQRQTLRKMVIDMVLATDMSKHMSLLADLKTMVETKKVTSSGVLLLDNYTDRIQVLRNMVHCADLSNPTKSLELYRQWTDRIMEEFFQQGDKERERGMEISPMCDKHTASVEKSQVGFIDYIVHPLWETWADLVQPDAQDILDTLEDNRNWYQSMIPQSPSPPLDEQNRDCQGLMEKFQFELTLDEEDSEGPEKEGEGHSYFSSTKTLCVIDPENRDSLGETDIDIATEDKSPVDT
Sequence of Lysosomal acid glucosylceramidase (Homo sapiens) (P04062 whole entry, looked up): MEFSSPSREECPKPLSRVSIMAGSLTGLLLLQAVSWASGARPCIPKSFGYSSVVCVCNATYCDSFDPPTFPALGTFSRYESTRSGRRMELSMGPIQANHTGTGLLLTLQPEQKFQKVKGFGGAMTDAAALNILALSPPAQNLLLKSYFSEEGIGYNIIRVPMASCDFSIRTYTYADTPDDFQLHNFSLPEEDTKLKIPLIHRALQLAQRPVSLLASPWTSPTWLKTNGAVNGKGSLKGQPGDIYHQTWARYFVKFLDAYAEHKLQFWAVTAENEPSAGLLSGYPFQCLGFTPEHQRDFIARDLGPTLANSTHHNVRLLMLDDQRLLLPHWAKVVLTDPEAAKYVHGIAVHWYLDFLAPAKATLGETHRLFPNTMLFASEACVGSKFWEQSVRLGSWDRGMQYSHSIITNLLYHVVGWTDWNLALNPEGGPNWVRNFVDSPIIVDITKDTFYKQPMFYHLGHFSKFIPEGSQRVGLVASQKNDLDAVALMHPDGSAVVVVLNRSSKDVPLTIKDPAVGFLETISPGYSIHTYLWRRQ

O=C(O)CN(CCN(CC(=O)O)CC(=O)O)CC(=O)O.[Mn]
inactive: Potency [1] > 11.4 µM | activity change, negative = inhibition [2] -0.063% | activity change, negative = inhibition [3] 7.91% | activity, negative = inhibition [4] 8.71% | Potency [5] | Potency [6]
